Among all 53,000 sequences or so, about 5,500 (10%) were called active. Cut-off read from the data, not from the text of the source: active = GI50 up to about 1.1 µM and inactive = higher. Shown is part of a subset that was picked to be rich in actives. Entries with a potency or affinity are not part of this list.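 Results reflect a 48-hour exposure of cells in 96-well plates to compound at five concentrations. At the GI50, growth is halved.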

This assay has as its system HL-60. The experiment in a line: NCI tumour cell line growth inhibition, 48 h.
Substance “ACRIFLAVINE HYDROCHLORIDE, CHEMBL5219995” yielded a GI50 of 333 nM.
Substance “[Bis(aminomethyl)dimethylsilane]tetrachloroplatinum(IV), CHEMBL2146190” came in with a GI50 of 248 nM.
“cis-Bis[[(trimethylsilyl)methyl]amino]tetrachloroplatinum(IV), CHEMBL2146191” returned a GI50 of 1760 nM.
The result for “[Bis(aminomethyl)ethylmethylsilane]tetrachloroplatinum(IV), CHEMBL2146192” reads 156 nM; that for “[Bis(aminomethyl)tetramethylenesilane]tetrachloropaltinum(IV), CHEMBL2146189”, 115 nM; that for CISPLATIN, CHEMBL11359, 542 nM.
As for “[Bis(aminomethyl)diethylsilane]tetrachloroplatinum(IV), CHEMBL2146203”, the figure is 91.2 nM; as for “[Bis(aminomethyl)pentamethylenesilane]tetrachloropaltinum(IV), CHEMBL2146204”, 56.6 nM.
As for “mu-(1,7-nanodiamine-N,N')bis-(cis-aminedichloroplatimum (II)), CHEMBL2146215”, the figure is 1640 nM; as for “[Bis(aminomethyl)tetramethylenesilane]dichloropaltinum(II), CHEMBL2146205”, 1570 nM; as for “[Bis(aminomethyl)dimethylsilane]dichloroplatinum (II), CHEMBL2146201”, 1300 nM.
For the substance “[Bis(aminomethyl)pentamethylenesilane]dichloropaltinum(II), CHEMBL2146202”, the GI50 is 51.3 nM.

The record behind these values is ChEMBL document CHEMBL1201862, “PubChem BioAssay data set” (2004).
